Measurements as given in the supplement of paper PMC7556523.
Values without a mark were called inactive.

Columns and labels:
[1] = system: Sporothrix brasiliensis CBS 133006; experiment: growth inhibition relative to untreated control; higher = more growth inhibition (more antifungal activity), active = 80 or more; extreme values may be limits of the assay; conditions: 1 µM; 48 h
Procedure, shortened: (§1)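 Each value is the percent growth inhibition compared with cells left untreated. Reference isolates were grown as yeast-form cells in brain heart infusion broth with 2% glucose for 7 days at 36°C, then exposed at 1 x 10^5 CFU/ml to library compounds at a final 1 μM for 48 h at 35°C in 5% CO2. Growth was inspected visually under an inverted light microscope and quantified by spectrophotometric readings, with runs in quadruplicate.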

[2] = system: Sporothrix schenckii ATCC 32286; experiment: as above; conditions: 1 µM; 48 h
Procedure, shortened: as §1

Row | Structure (SMILES) | growth inhibition [1] | growth inhibition [2]
1 | CC(C)(C)c1ccc(N[C@@H]2CCCC[C@H]2NC(=O)c2ccco2)cc1 | 7.25% | 0.75%
2 | COc1ccc(C(=N)N)cc1-c1cn(-c2ccc(C(=N)N)cc2)nn1 | 51.8% | 0%
3 | COc1cc(C2=NCCN2)ccc1-c1cn(-c2cccc(C3=NCCN3)c2)nn1 | 14% | 1.25%
4 | CCn1ncc2c(NC3CCOCC3)c(CNC(=O)c3ccnn3C)c(C)nc21 | 4.25% | 0%
5 | COc1cc(-c2cc(-c3ccc(S(C)(=O)=O)cc3)cnc2N)ccc1O | 17.8% | 19.8%
6 | C[C@H](C(N)=O)N1CCCC[C@@H]1c1ccc(OCc2cccc(F)c2)cc1 | 0% | 2%
7 | O[C@@H](c1cc(C(F)(F)F)nc2c(C(F)(F)F)cccc12)[C@H]1CCCCN1 | 6% | 15.2%
8 | Clc1cccc(CO[C@H]2CCc3ccccc3[C@@H]2n2ccnn2)c1 | 15.8% | 3%
9 | O=C1N(Cc2cc3ccccc3s2)CC2CN(Cc3ccccc3)CCN12 (stereo unspecified) | 22% | 4.5%
10 | Cn1c(=O)c2c(S(C)(=O)=O)snc2n(C)c1=O | 9% | 13.2%
11 | NC(=O)c1cc(-c2ccsc2)ccc1OCCOc1ccccc1 | 7.25% | 12.2%
12 | CS(=O)(=O)c1ccc(C(=O)N(CC2CCCO2)c2nc3ccccc3s2)cc1[N+](=O)[O-] (stereo unspecified) | 27.2% | 19%
13 | CCc1nc2ccc(C(=O)NCc3ccc4c(c3)OCO4)cn2c1N(C)Cc1cccs1 | 7% | 2.75%
14 | O=C(C1CCN(c2cc(-n3cccc3)ncn2)CC1)N1CCc2ccccc2C1 | 6% | 10.2%
15 | COc1cc(C(F)(F)F)nc2ccc(C)c(N)c12 | 6.75% | 14.5%
16 | CCOC(=O)c1cc(-c2csc(Nc3c(C)cc(C)cc3C)n2)on1 | 10.5% | 3.75%
17 | Cc1nc(-c2cccc(NCc3ccccc3)c2)[nH]c1C | 1.25% | 10.2%

Row | Structure (SMILES) | growth inhibition [1] | growth inhibition [2]
18 | COc1ccc(-c2cc(NC(=O)c3ccc(F)cc3Cl)ccc2OC)cc1 | 0% | 6.75%
19 | Cc1ccc(-c2nc(CN(Cc3ccccn3)C(C)C)cs2)o1 | 24% | 1.75%
20 | c1coc(CNc2nc(N3CCCCC3)nc3ccccc23)c1 | 4.25% | 13.5%
21 | CO[C@H]1/C=C\O[C@@]2(C)Oc3c(C)c(O)c4c(O)c(/c(=C/NN5CCN(C)CC5)c(O)c4c3C2=O)=N\C(=O)/C(C)=C\C=C/[C@H](C)[C@H](O)[C@@H](C)[C@@H](O)[C@@H](C)[C@H](OC(C)=O)[C@@H]1C | 3% | 11.2%
22 | O=C(C1CCN(c2nnnn2-c2ccccc2)CC1)N1CCc2ccccc2C1 | 2.5% | 3%
23 | O=C(NC1CCCCC1)N1CCN(Cc2ccc3c(c2)OCO3)CC1 | 9.25% | 17.2%
24 | CCN(CC)CCCCCCNc1cc(OC)cc2c(C)ccnc12 | 7% | 2.25%
25 | c1ccc(C[C@@H]2CN(c3nccc(Oc4ccc(-n5ccnc5)cc4)n3)CCN2)cc1 | 10.2% | 9.5%
26 | CC(=O)NCC1CN(c2ccc(-c3ccc(CNCc4cn[nH]n4)cc3)c(F)c2)C(=O)O1 (stereo unspecified) | 15.5% | 0%
27 | CNCCC(Oc1ccc(C(F)(F)F)cc1)c1ccccc1 (stereo unspecified) | 7.75% | 2%
28 | COc1ccc(Cn2cnc3c(-c4ccco4)nc(Cl)nc32)cc1 | 15.8% | 17.8%
29 | Cc1ccc2nc(Cl)c(CNCc3cccs3)cc2c1 | 0% | 2.25%
30 | c1ccc(Oc2ccc(-c3cncc(-c4ccc5[nH]ccc5c4)n3)cc2)cc1 | 8% | 12.5%
31 | Cc1nnc(NCc2cccc(Cl)c2)c2ccccc12 | 3% | 8.75%
32 | CC(=O)NCC1CN(c2ccc(-c3ccc(CO)cc3)c(F)c2)C(=O)O1 (stereo unspecified) | 4% | 13.2%
33 | COc1ccc(-c2nc(-c3cccc(NC(=O)Cc4ccc(F)cc4)c3)no2)cc1OC | 6.25% | 4%
